# Out of some 5,500 compounds screened, about 2,000 (36%) were called active. About 18% were inconclusive and are not listed. The list shows a part of the results. A number with no mark means an inactive call. Cut-off read from the data, not from the text of the source: active = normalized growth mostly below about 0.91 (no sharp cut-off); inconclusive = no clear call, values can overlap the other calls; inactive = mostly above about 0.92.
# Assay: chemical genetic growth profiling, strain panel (AID 1159580);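 note: tested at 20 µM; growth read once vehicle control cultures reached saturation at 30 °C; 1 = growth at the plate median or of vehicle wells; lower values mean less growth of the strain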
# Conditions: S. cerevisiae deletion strains, growth OD
smiles,measurement,setting,value
O=c1cc(C(F)(F)F)[nH]c2c(Cl)cccc12,normalized growth,"locus YAL013W, strain DEP1, hits give low values",0.884 (active)
same,normalized growth,"locus YBR229C, strain ROT2, hits give low values",0.816 (active)
same,normalized growth,"locus YDL101C, strain DUN1, hits give low values",0.883 (active)
same,normalized growth,"locus YDR150W, strain NUM1, hits give low values",0.86
same,normalized growth,"locus YEL061C, strain CIN8, hits give low values",0.886 (active)
same,normalized growth,"locus YGR078C, strain PAC10, hits give low values",0.813 (active)
same,normalized growth,"locus YGR229C, strain SMI1, hits give low values",0.929 (active)
same,normalized growth,"locus YHR030C, strain SLT2, hits give low values",0.847
same,normalized growth,"locus YHR087W, strain rtc3, hits give low values",0.831 (active)
same,normalized growth,"locus YJR043C, strain POL32, hits give low values",0.905 (active)
same,normalized growth,"locus YJR075W, strain HOC1, hits give low values",0.779 (active)
same,normalized growth,"locus YLR039C, strain RIC1, hits give low values",0.846
same,normalized growth,"locus YLR058C, strain SHM2 (second series), hits give low values",0.84 (active)
same,normalized growth,"locus YLR085C, strain ARP6, hits give low values",0.827
same,normalized growth,"locus YLR262C, strain YPT6, hits give low values",0.847
same,normalized growth,"locus YML094W, strain GIM5, hits give low values",0.938
same,normalized growth,"locus YMR219W, strain ESC1, hits give low values",0.831 (active)
same,normalized growth,"locus YMR263W, strain SAP30, hits give low values",0.844 (active)
same,normalized growth,"locus YNL153C, strain GIM3, hits give low values",0.86 (active)
same,normalized growth,"locus YNL298W, strain CLA4 (second series), hits give low values",0.902
same,normalized growth,"locus YNL322C, strain KRE1, hits give low values",0.863 (active)
same,normalized growth,"locus YNR030W, strain Alg12, hits give low values",0.919
same,normalized growth,"locus YOL006C, strain TOP1, hits give low values",0.913
same,normalized growth,"locus YPL055C, strain LGE1, hits give low values",0.823 (active)
same,normalized growth,"locus YPL241C, strain CIN2, hits give low values",0.935
same,normalized growth,"locus YPR135W, strain CTF4, hits give low values",0.874
